Consider 40 molecules from PubChem BioAssay (NCATS).

Records with an inconclusive call do not appear. A call without a number means that no potency is given here. Active and inactive are the calls of the source. Calls follow the shape of the dose curve; as a rule, active = well fitted inhibition curve with a large enough effect; inconclusive = small, poorly fitted or top-dose-only effect; inactive = flat fitted curve, though single readings scatter.
Potency is read from the fitted curve at half-maximal effect.

Ubiquitin carboxyl-terminal hydrolase 1 (Homo sapiens), sequence (O94782 whole entry, looked up): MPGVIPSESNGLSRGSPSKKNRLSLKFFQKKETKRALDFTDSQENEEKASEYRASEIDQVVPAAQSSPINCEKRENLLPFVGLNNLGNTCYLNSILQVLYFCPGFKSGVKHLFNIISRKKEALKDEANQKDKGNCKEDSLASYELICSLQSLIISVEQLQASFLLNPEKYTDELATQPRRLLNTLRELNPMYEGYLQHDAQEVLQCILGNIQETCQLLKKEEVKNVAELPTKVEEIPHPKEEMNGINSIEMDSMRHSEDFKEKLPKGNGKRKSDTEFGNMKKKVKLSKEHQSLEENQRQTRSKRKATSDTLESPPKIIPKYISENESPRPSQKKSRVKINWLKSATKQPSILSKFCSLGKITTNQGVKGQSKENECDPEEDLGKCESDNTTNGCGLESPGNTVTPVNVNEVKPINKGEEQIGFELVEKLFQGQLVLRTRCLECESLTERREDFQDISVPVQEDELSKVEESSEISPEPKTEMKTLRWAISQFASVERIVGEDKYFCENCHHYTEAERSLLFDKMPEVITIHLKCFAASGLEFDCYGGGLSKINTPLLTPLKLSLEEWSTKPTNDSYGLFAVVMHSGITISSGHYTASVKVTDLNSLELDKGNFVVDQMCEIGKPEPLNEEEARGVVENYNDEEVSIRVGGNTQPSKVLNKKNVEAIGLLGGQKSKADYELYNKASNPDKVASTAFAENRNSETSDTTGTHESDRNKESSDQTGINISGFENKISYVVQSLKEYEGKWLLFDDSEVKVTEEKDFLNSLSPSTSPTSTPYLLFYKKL

The test has as its target Ubiquitin carboxyl-terminal hydrolase 1 (Homo sapiens) (UniProt O94782). As to the kind of experiment: Inhibitors of USP1/UAF1: Pilot qHTS (AID 504865). Also: nearly all actives have a fitted effect of over 35% in size. Particulars: purified USP1/UAF1, Ub-rhodamine cleavage fluorescence; series mostly up to 114 µM. The text has this: Deubiquitinating enzymes (DUBs) are a class of enzymes that can cleave isopeptide bond formed between the C-terminal carboxylate of ubiquitin and a lysine side-chain amino group on the target protein. Among them, ubiquitin specific proteases (USPs) constitute the largest DUB family. Human USPs are emerging as promising targets for pharmacological intervention because of their connection to a number of human diseases, including prostate, colon and breast cancer (1, 2), pediatric acute lymphoblastic leukemia (3), and familial cylindromatosis (4). The advantage of inhibiting USPs lies in the potential specificity of therapeutic intervention that can lead to better efficacy and reduce nonspecific side effects.
In a collaboration between the University of Delaware and the NIH Chemical Genomics Center, a high-throughput screen assay was developed to screen for USP1/UAF1 inhibitors. This miniaturized assay has a fluorescent read-out and is used to screen the NIH Molecular Libraries Small Molecule Repository (MLSMR) in order to identify a small molecule that inhibits USP1.
NIH Chemical Genomics Center [NCGC]
NIH Molecular Libraries Probe Centers Network [MLPCN]
Assay Submitter (PI): Zhihao Zhuang, University of Delaware
1. Priolo, C., et al. (2006) The isopeptidase USP2a protects human prostate cancer from apoptosis. Cancer Res 66, 8625-8632
2. Popov, N., et al. (2007) The ubiquitin-specific protease USP28 is required for MYC stability. Nat Cell Biol 9, 765-774
3. De Pitta, C., et al. (2005) A leukemia-enriched cDNA microarray platform identifies new transcripts with relevance to the biology of pediatric acute lymphoblastic leukemia. Haematologica 90, 890-898
4. Kovalenko, A., et al. (2003) The tumour suppressor CYLD negatively regulates NF-kappaB signalling by deubiquitination. Nature 424, 801-805
3 microliters of reagents (buffer in columns 3 and 4 as negative control and 1nM USP1/UAF1 complex in columns 1, 2, and 5-48) are dispensed into Greiner black solid bottom 1536-well assay plates. Compounds are then transferred via Kalypsys pin tool equipped with 1536-pin array (10nl slotted pins, V&P Scientific, San Diego, CA). Following an incubation step of 15 min at room temperature, 1ul of Ub-Rho substrate (150nM final concentration) is added to initiate the reaction. The plates are immediately centrifuged at 1000 rpm for 15 seconds, and subsequently transferred to a ViewLux high-throughput CCD imager (PerkinElmer) wherein kinetic measurements of fluorescence are acquired using 480 nm excitation/540 nm emission filter set (6 reads every 60 seconds, see Table 1). All reagents are diluted in an assay buffer consisting of 50mM HEPES (pH 7.8), 0.5mM EDTA, 0.1 mg/ml BSA, 1mM TCEP, and 0.01% Tween-20.
(In general: qHTS replaces the single test concentration by a dilution series.)
Take `Nc1ncnc2c1[nH]c(=O)n2C1CC(O)C(CO)O1` (stereo not given): the Potency entry was “inactive”.
Under `C=C1C(=O)OC2C[C@@]3(C)CCCC(C)C3=CC12` (stereo not given in full) stands “inactive”.
Under `Cc1onc(-c2c(Cl)cccc2Cl)c1C(=O)NC1C(=O)N2C1SC(C)(C)C2C(=O)O` (stereo not given) stands “inactive”; under `COc1ccc(-c2oc3ccccc3c(=O)c2O)cc1`, “inactive”.
For the molecule `COc1ccc(C2COc3c(ccc(O)c3OC)C2)c(OC)c1O` (stereo not given), the Potency entry is “inactive”.
To `COc1cccc2c1C(=O)CC(c1ccccc1)O2` (stereo not given) belongs “inactive”.
Under `CNC1C(O)C2OC3OC(C)CC(=O)[C@@]3(O)O[C@H]2[C@H](NC)C1O` (stereo not given in full) stands “inactive”; under `COC(=O)CC1[C@@]2(C)C[C@]34OC5(C)OC6(C7CC(=O)OC(c8ccoc8)[C@]7(C)CCC6(O5)[C@]13C)C(OC(C)=O)[C@]4(OC(C)=O)C2OC(C)=O` (stereo not given in full), “inactive”; under `CC1C(NC(=O)/C(=N/OC(C)(C)C(=O)O)c2csc(N)n2)C(=O)N1S(=O)(=O)O` (stereo not given), “inactive”.
Turning to `COc1ccc(/C=C/C(=O)c2cccs2)cc1OC`, the Potency result is “inactive”.
To `CNCC(=O)NC(CCCN=C(N)N)C(=O)NC(C(=O)NC(Cc1ccc(O)cc1)C(=O)NC(C(=O)NC(Cc1cnc[nH]1)C(=O)N1CCCC1C(=O)NC(C)C(=O)O)C(C)C)C(C)C` (stereo not given) belongs “inactive”; to `C=C1C([C@@]2(C)C(OC(C)=O)CC(=O)O[C@@](C)(COC(C)=O)C2CC(=O)OC)C(OC=O)C(OC(=O)C(O)C(C)CC)[C@]2(C)C(c3ccoc3)CC(=O)C12O` (stereo not given in full), “inactive”; to `COc1cccc2oc(-c3ccccc3)cc(=O)c12`, “inactive”.
As for `CC1CCC2C(C)(C)C3CC12CC[C@]3(C)O` (stereo not given in full), the Potency entry is “inactive”.
Under `OC1C=C2CCN3Cc4cc5c(cc4C(C1O)C23)OCO5` (stereo not given) stands “inactive”.
Turning to `NCC1O[C@H](O[C@@H]2C(O)[C@H](O[C@H]3OC(CO)C(O)C(N)C3O)[C@@H](N)C[C@H]2N)[C@@H](N)CC1O` (stereo not given in full), the Potency result is “inactive”.
Under `CC(N)C(=O)NCC(=O)NC1CSSCC(C(=O)O)NC(=O)C(CO)NC(=O)C(C(C)O)NC(=O)C(Cc2ccccc2)NC(=O)C(C(C)O)NC(=O)C(CCCCN)NC(=O)C(Cc2c[nH]c3ccccc23)NC(=O)C(Cc2ccccc2)NC(=O)C(Cc2ccccc2)NC(=O)C(CC(N)=O)NC(=O)C(CCCCN)NC1=O` (stereo not given) stands “inactive”.
Under `C[N+]1(C)C2CC(OC(=O)C(CO)c3ccccc3)CC1C1OC12` (stereo not given) stands “inactive”; under `Nc1nc2c(ncn2C2CC(O)C(CO)O2)c(=O)[nH]1` (stereo not given), “inactive”.
Consider `CCOC(=O)C(CS)NCCN[C@@H](CS)C(=O)OCC` (stereo not given in full), for which the Potency result is “inactive”.
As for `CC1O[C@@H](O[C@@H]2C(O)C[C@H](O[C@@H]3C(O)C[C@@H](OC4CC[C@@]5(C)C6CC[C@]7(C)C(C8=CC(=O)OC8)CC[C@@]7(O)C6CC[C@@H]5C4)OC3C)OC2C)CC(O)[C@H]1O` (stereo not given in full), the Potency result was “inactive”.
Take `CC1CCC2[C@](C)(CO)C(O)CC[C@]2(C)C12CCC(CO)(CCO)O2` (stereo not given in full): the Potency result was “inactive”.
To `CCCN1CC(CSC)C[C@H]2c3cccc4[nH]cc(c34)C[C@H]21` (stereo not given in full) belongs “inactive”.
With `c1ccc(-c2csc(-c3nc4ccccc4[nH]3)n2)cc1`, the Potency was 22.4 µM (active).
On to `OC[C@H]1O[C@@H](OC[C@H]2O[C@@H](O)[C@H](O)[C@@H](O)[C@@H]2O)[C@H](O)[C@@H](O)[C@@H]1O`, for which the Potency result was “inactive”.
To `C[C@@]12CCC(OC(=O)c3ccccc3)CC1CCc1ccccc12` (stereo not given in full) belongs “inactive”; to `CC(=O)OCC(=O)[C@@]1(O)CCC2C3CCC4=CC(=O)CC[C@]4(C)C3C(=O)C[C@]21C` (stereo not given in full), “inactive”.
Under `NC(=O)CCC1NC(=O)C(Cc2ccccc2)NC(=O)C(Cc2ccc(O)cc2)NC(=O)CCSSCC(C(=O)N2CCCC2C(=O)NC(CCCN=C(N)N)C(=O)NCC(N)=O)NC(=O)C(CC(N)=O)NC1=O` (stereo not given) stands “inactive”; under `Nc1ncnc2c1nc(Br)n2C1OC(CO)C(O)C1O` (stereo not given), “inactive”; under `CC1CC2C3CCC4=CC(=O)C=C[C@@]4(C)[C@]3(F)C(O)C[C@]2(C)[C@]1(O)C(=O)COP(=O)(O)O` (stereo not given in full), “inactive”.
To `CN(C)c1ccc(O)c2c1C[C@@H]1C[C@H]3C(N(C)C)C(=O)C(C(N)=O)=C(O)[C@@]3(O)C(=O)C1=C2O` (stereo not given in full) belongs “inactive”; to `O=C(OCC1OC(OC(=O)c2cc(O)c(O)c(OC(=O)c3cc(O)c(O)c(O)c3)c2)[C@@H](OC(=O)c2cc(O)c(O)c(OC(=O)c3cc(O)c(O)c(O)c3)c2)C(OC(=O)c2cc(O)c(O)c(OC(=O)c3cc(O)c(O)c(O)c3)c2)C1OC(=O)c1cc(O)c(O)c(OC(=O)c2cc(O)c(O)c(O)c2)c1)c1cc(O)c(O)c(OC(=O)c2cc(O)c(O)c(O)c2)c1` (stereo not given in full), 3.98 µM (active); to `CC(=O)OC1CCC2(C)C(=CCC3C2CCC2(C)C3C[C@@H]3O[C@]32C(C)=O)C1` (stereo not given in full), “inactive”.
For the molecule `CC(=O)c1ccc[nH]1`, the Potency result was “inactive”.
To `C[C@H]1O[C@@H](O[C@H]2[C@@H](O)C[C@H](O[C@H]3[C@@H](O)C[C@H](O[C@H]4CC[C@]5(C)C6CC[C@]7(C)[C@@H](C8=CC(=O)OC8)CC[C@]7(O)C6CC[C@@H]5C4)O[C@@H]3C)O[C@@H]2C)C[C@H](O)[C@@H]1O` (stereo not given in full) belongs “inactive”.
To `COc1cc2c(C=O)c3c4c(cc(OC)c(OC)c4c2cc1OC)CCN3C` belongs 22.4 µM (active).
As for `NC(N)=N/N=C\c1c(Cl)cccc1Cl`, the Potency result is “inactive”.
Under `COC(=O)c1c(C)cc(O)cc1O` stands “inactive”.
Regarding `COc1ccc(-c2oc3cc(OC)ccc3c(=O)c2O)cc1`, the Potency result was “inactive”.
To `CC1(C)C(/C=C/C=C/C=C/C=C2\N(CCCCS(=O)(=O)O)c3ccc4ccccc4c3C2(C)C)=[N+](CCCCS(=O)(=O)[O-])c2ccc3ccccc3c21` belongs 31.6 µM (active).
